The OligoGym collection

Target: SMC5
Experiment: pooled miR-30 sensor sort-seq; sequence = guide strand
Conditions: shRNA
Note: reference of the scale not given here.

In order of falling sensor-assay potency score (higher = more potent):
1. TTGATTTCATCAACTACTCTGA  0.124
2. TTTATTGTCACGAACCTCTTTG  -0.041
3. TTCTGCAATAATCTCTGTCTAT  -1.01

Target: SMCP
Experiment: as above
Conditions: shRNA

In order of falling sensor-assay potency score (higher = more potent):
1. TCTAAACACAGGTCTAGCCTGA  0.141
2. TTGATTGCCTTTTGACTGGCAG  0.000564
3. TTGGTGGGCAGCATTGACTGCC  -0.359
4. TAAGGGGTGAGACTTCAGGCTT  -0.603
5. TTTGGTGGGCAGCATTGACTGC  -0.712
6. TTTTGACTGGCAGCACTGGTTC  -0.818
7. TTTGCTGGGCAGCATTTACTGT  -0.976
8. TGACTGGCAGCACTGGTTCTGC  -1.04
9. TTTGCGGTGAGTTGGGCTCAGA  -1.18
10. TTGTCCTGAGTTTGCGGTGAGT  -1.27
11. TTGGTCTCCAAACCACAGCACC  -1.3
12. TTGTGTTTTGGTGGGCAGCATT  -1.54

Target: SMCR7L
Experiment: as above
Conditions: shRNA

In order of falling sensor-assay potency score (higher = more potent):
1. TACATTGCAATAAATACTGCAA  0.27
2. AAACATGCTATCACAGCTCTTC  0.268
3. TTCTACTCCAGGAACCGTGGTC  0.223
4. TTGCATTCAGCTTATCCTGTGT  0.0334
5. TGACTTCTTCAAGTCTACCTGG  -0.253
6. TTAAACATTCCTCCCCACCTTC  -0.361
7. TAAGTAGCTGATAAGTCCCCTC  -0.665
8. TTGTCTGTCTGACCCCTGCAGC  -0.951
9. TAGCCAAGTGTATCTAACGGAG  -1.24
10. TATGTCCACAGCAGCTTGCTTG  -1.35
11. TTCTCCTGCAGGGACATGCGGA  -1.36
12. TTGCTCTAAGGCCACATCCTAG  -1.5

Target: SMYD2
Experiment: as above
Conditions: shRNA

In order of rising sensor-assay potency score (higher = more potent):
1. TAACATATGAAACCATGCCATT  -1.62
2. TTTGCCGTGAGCTACTTCCATG  -1.61
3. TACAGCTCTGACTTCTGCCAGG  -0.948
4. TTACTGTCCTCAAACACAGAGC  -0.927
5. TTATCCTTGTCCTTGGTGGTAC  -0.716
6. TAGTCTTACAGTCTCCGAGGGA  -0.703
7. TTAAGGTTTCTGAACTAAGTGT  -0.419
8. TACAGGAGATCAATATAGCTGG  -0.203
9. TTTTCTGTCCATATTGCAGGGC  -0.2
10. TTGACCGTGAGCACGTAGGCAT  -0.166
11. TAGGTCACAATGACATTGGGGC  0.446
12. TTAACCGGTCATTTCTATCTTC  0.511
